Results as given in PubChem BioAssay AID504861 (Broad Institute, 2011).
In all, about 1,200 compounds went through this assay and about 290 (24%) were called active. About 3% were inconclusive and are not listed. Only a sample is shown. Measured potencies and affinities stand elsewhere. Values without a mark were called inactive.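 The calls were made as follows: active = compounds lowering cell viability signal with fitted half-maximal concentration at most ten times their highest tested concentration; inconclusive = flat fit with 30 to 70% signal loss, or poor fit; inactive = the rest.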

Experiment: cytotoxicity in HEK293T cells – cell-based, CellTiter-Glo luminescence, cherry-picks, cytotoxicity control for LMP1 NF-kB inhibitor project, dose response (AID 504861)
Conditions: HEK293T viability, CellTiter-Glo ATP luminescence, 48 h; series mostly up to 26 µM; activity change, negative = cytotoxicity: at the top concentration

Structure (SMILES)	activity change, negative = cytotoxicity [%]
CCn1c2ccccc2c2cc(/C=N/NC(=O)c3ccncc3)ccc21	10.8
COc1ccc(CCNC(=O)c2nnn(-c3ccc4c(c3)OCCO4)c2N)cc1OC	-3.16
CNS(=O)(=O)c1cccc(C(=O)OCC(=O)c2ccc3c(c2)OCCO3)c1	4.41
O=C(c1noc2c1CCCC2)N1CCCCC1	2.78
CC[C@H]1OC(=O)[C@H](C)[C@@H](O[C@H]2C[C@@](C)(OC)[C@@H](O)[C@H](C)O2)[C@H](C)[C@@H](O[C@@H]2O[C@H](C)C[C@H](N(C)C)[C@H]2O)[C@](C)(O)C[C@@H](C)C(=NOCOCCOC)[C@H](C)[C@@H](O)[C@]1(C)O	1.19
COc1cc2c(cc1OC)-c1cc(Nc3ccc4c(c3)OCCO4)nc(=O)n1CC2	35.8
Cc1nc2ncccn2c1-c1csc(Nc2ccccc2)n1	3.33
CCOC(=O)C1=C(C)NC(C)=C(C(=O)OCC)C1c1cn(-c2ccccc2)nc1-c1ccco1	9.17
COCCn1c(SCCN2CCOCC2)nc2c1c(=O)[nH]c(=O)n2C	-5.1
Cc1cccc(NC(=O)c2cnc3ccccn3c2=O)c1	11.3
CC(C)c1nnc(NC(=O)c2ccc(N3C(=O)CCC3=O)cc2)s1	9.62
COc1ccc(-n2c(SCC(=O)Nc3cc(C)on3)nc3c(c2=O)SCC3)cc1	6.53
COc1ccc(/C=N/N=C/c2ccc(OC)c(OC)c2)cc1OC	13.3
COc1cc(/C=C2/SC(=S)N(Cc3ccccc3)C2=O)ccc1OCC(=O)O	1.52
CCOCCCn1c(=S)[nH]c2ncccc2c1=O	21.6
O=c1c2c(nc3c(-c4ccc(Cl)cc4)c[nH]n13)CCCC2	-9.92
CC(=NNC(=S)N1CCCCCC1)c1cccc2cccnc12	-5.32
CC1=C(CC(=O)O)c2cc(F)ccc2C1=Cc1ccc(S(C)(=O)=O)cc1	0.041
COc1ccc(OC)c(CCNC(=O)CCn2nc(C)c3c(C)n(-c4ccccc4)nc3c2=O)c1	3.9
COCCn1c(C)cc(C(=O)COC(=O)C23CC4CC(CC(O)(C4)C2)C3)c1C	3.31
CC1CCc2nc(N)c(C#N)c(-c3cccnc3)c2C1 (centres undefined)	-2.74
N#CCN(N=Nc1ccccc1)c1ccccc1	-6.12
CC(NC(=O)CCOc1ccccc1)c1ccccc1 (centres undefined)	1.19
C[C@@H](OC(=O)c1[nH]cnc1C(=O)N1CCc2ccccc2C1)c1ccccc1	-0.366
COc1cccc(-c2nnc(NC(=O)c3ccc(S(=O)(=O)N(CC(C)C)CC(C)C)cc3)o2)c1	1.48
CCn1c2ccccc2c2cc(/C=N/n3cnnc3)ccc21	-7.83

Structure (SMILES)	activity change, negative = cytotoxicity [%]
C=CC[N+](C)(C)C/C(Cl)=C(\Cl)c1ccccc1	7.76
O=[N+]([O-])c1ccc(Cl)c(S(=O)(=O)NCC2CCCO2)c1 (centres undefined)	6.06
c1ccc2c(-c3ccncc3)c[nH]c2c1	-0.974
COc1cc(/C=N/NC(=O)c2cc(C34CC5CC(CC(C5)C3)C4)[nH]n2)ccc1O	3.92
Cc1ccccc1CC(=O)NCc1cccnc1	-5.15
Oc1ccccc1C=NN=Cc1c(O)ccc2ccccc12	3.24
CCn1c2ccccc2c2cc(/C=N/NC(=O)c3cc(O)cc(O)c3)ccc21	-8.8
c1nc(NCc2ccc3c(c2)OCO3)c2cc(-c3ccoc3)ccc2n1	-11.3
Oc1c(N=NC(=S)Nc2ccccc2F)c2ccccc2n1Cc1ccccc1F	12
CCS(=O)(=O)c1nnnn1-c1ccccc1S(C)(=O)=O	-0.286
O=C1c2ccccc2C(=O)c2cc(N3CCCCC3)ccc21	-5.57
O=C(NC(c1ccc(Cl)cc1)c1cc(Cl)c2cccnc2c1O)c1cccnc1 (centres undefined)	15.2
CC(C)c1cc(NC(=O)c2ccccc2)cc(C(C)C)c1O	3.11
Nc1cc2ccncc2c2ccccc12	-17.4
CC1=C(C)C(OCCCl)N(c2cc(O)c(Cl)cc2F)C1=O (centres undefined)	11.4
Cc1ccc(N2CCCCn3c2nc2c3c(=O)n(CC(=O)O)c(=O)n2C)cc1	5.91
Nc1ncnc(N2CCc3ccccc32)c1[N+](=O)[O-]	5.71
COc1ccc(-c2cc3c(=O)n(CC(=O)NCCCN4CCN(Cc5ccccc5)CC4)ncn3n2)cc1	-1.47
Cc1ccccc1C(=O)N1CCN(c2ccc(NC(=O)c3cccs3)cc2)CC1	12.1
COc1nc(Nc2nc3ccccc3c(=O)[nH]2)nc2ccc(C)cc12	6.13
COc1ccc2cc3c(N)nn(C(=O)c4ccccc4[N+](=O)[O-])c3nc2c1	-10.9
O=C(O)c1c2c(nc3ccccc13)/C(=C/c1ccc(O)cc1)CC2	11.7
Cc1nn(CCCC(=O)Nc2cccnc2Cl)c(C)c1[N+](=O)[O-]	1.66
COCCN1Cc2cccc(C(=O)N3CCN(c4cc(C)ccc4C)CC3)c2C1=O	-7.98
CCOC(=O)[C@H]1[C@H]2COc3ccc(OC)cc3[C@@H]2N2C(=O)CN(C)C(=O)[C@@]12C	0.991
CCn1nc(C(=O)Nc2nc(-c3ccccn3)cs2)c2ccccc2c1=O	5.64

Structure (SMILES)	activity change, negative = cytotoxicity [%]
O=C(CN1C(=O)c2ccccc2S1(=O)=O)c1ccccc1	16.5
COc1cc(C2NC(=O)NC(C)=C2C(=O)OC2CCCC(C)C2)cc(Br)c1O (centres undefined)	1.98
O=C(c1ccco1)N1CCN(S(=O)(=O)/C=C/c2ccccc2)CC1	-2.25
CCCN(CCC)S(=O)(=O)c1ccc(C(=O)Nc2nnc(-c3cc(OC)cc(OC)c3)o2)cc1	2.24
COc1cc(/C=N/NC(=S)Nc2cccc(C(=O)O)c2)ccc1O	13.6
S=C(N/N=C/c1ccc2ncccc2c1)Nc1cccnc1	0.537
COc1ccc(CNC(=O)N2[C@H]3CC[C@@H]2C=C(c2ccc(F)cc2OCc2ccccc2)C3)cc1OC	8.66
CCOc1cccc(CNc2nnnn2C)c1	-0.593
Cn1c(=O)[nH]c(=O)c2c1nc(CN1CCOCC1)n2CCCc1ccccc1	2.77
O=C(c1ccc(C#CC2(O)CCCCC2)cc1)N1CCN(C(c2ccccc2)c2ccccc2)CC1	3.71
CN(CC(=O)Nc1cccnc1)S(=O)(=O)c1ccc(Br)cc1	21.2
CC1CCN(c2ccc(-c3ccc(NC(=O)C(F)(F)F)cc3)nn2)CC1	7.11
Cc1ccc(-c2cc(N)n3nc(-c4ccc(C)cc4)cc3n2)cc1	10.3
COc1ccc(S(=O)(=O)NC(CC(=O)NCc2ccco2)C(C)C)cc1 (centres undefined)	7.05
CC(=O)Nc1ccc(S(=O)(=O)N2CCCC2)cc1	10
CC(=O)Nc1nc(C)c(-c2csc(Nc3cccc([N+](=O)[O-])c3)n2)s1	-0.558
Nc1ccn([C@@H]2O[C@H](CO)[C@@H](O)C2O)c(=O)n1 (some centres undefined)	1.52
CCOC(=O)N1CCN(C(=O)C2CCC(=O)N(Cc3ccccc3OC)C2)CC1 (centres undefined)	4.09
Cc1csc(NC(=O)c2ccc(N3CCCC3=O)cc2)n1	-6.07
COc1ccc(/C=C2\SC(=O)N(CCCC(=O)Nc3ccc(C(=O)O)cc3)C2=O)cc1	1.35
O=C1/C(=C/c2ccncc2)SC(=S)N1Cc1ccccc1	3.49
COc1ccccc1NC(=O)CC(c1ccc(OC(C)C)cc1)c1ccccc1OC (centres undefined)	3.18
Brc1ccc(-c2csc(N3CCCCCC3)n2)cc1	14.6
CC(C)(O)C#Cc1ccc([C@@H]2C[C@H]3CN(c4ccccc4)C(=O)[C@]34CCCN24)s1	-8.23
CN(C1CCCCC1)S(=O)(=O)c1ccc(C(=O)N2CCN(c3nc4ccccc4s3)CC2)cc1	3.38
Cc1cccc(NC(=S)N=Nc2c(O)n(C)c3ccc(S(=O)(=O)N4CCOCC4)cc23)c1	8.1

Structure (SMILES)	activity change, negative = cytotoxicity [%]
CC(CCc1ccco1)N(C)S(=O)(=O)c1csc(C(N)=O)c1 (centres undefined)	3.06
CCC(=O)NC(c1ccc(C)cc1)c1cc(Cl)c2cccnc2c1O (centres undefined)	4.72
O=C(Nc1ccncc1)OCc1ccccc1	-5.71
CS(=O)(=O)N(CC(=O)Nc1ccc(F)cc1F)C1CCCCC1	7.69
COc1ccc(-c2cc3nc4n(c(=O)c3s2)CCC4)cc1	-0.959
O=C(N/N=C(/CC(=O)c1cccs1)C(F)(F)F)c1ccc(O)cc1	13.8
CC(C)(C)c1ccc(C(=O)N2CCC(=O)N(C(CO)Cc3ccccc3)CC2)cc1 (centres undefined)	1.74
COc1ccc(-n2c(C)c(C(C)=O)c3cc(OC(C)=O)ccc32)cc1	-3.31
O=c1nc(N/N=C/C=C/c2ccccc2)cn[nH]1	13.1
COc1ccc2cc3c(N)nn(C(=O)c4cccc([N+](=O)[O-])c4)c3nc2c1	8.36
CCCc1cc(=O)[nH]c(SCC(=O)NC2CCCCC2)n1	0.135
O=Cc1cc(OCc2ccccc2)ccc1[B-](F)(F)F	17.3
C[C@@H]1CN([C@@H](C)CO)S(=O)(=O)c2ccc(/C=C/c3ccccc3)cc2O[C@@H]1CN(C)Cc1ccc(C(=O)O)cc1	-12.6
c1csc(CNc2ncnc3ccc(-c4ccoc4)cc23)c1	-9.02
CC(=O)OCC(=O)[C@@]1(O)CC[C@H]2[C@@H]3CCC4=CC(=O)CC[C@]4(C)[C@H]3[C@@H](O)C[C@@]21C	1.32
O=C(NCCc1ccccc1)c1ccccc1Cl	5.61
COc1ccccc1-c1nnc(Sc2nc([N+](=O)[O-])nn2C)o1	-10.5
Cc1ccc(NC(=O)/C=N/OCC(=O)NCc2ccccc2Cl)cc1	4.14
CSc1ccccc1C(=O)N1CCC2(CC1)CC(=O)c1ccccc1O2	-2.08
CSc1nc(N)nc(SCC(=O)C23CC4CC(CC(C4)C2)C3)c1C#N	-8.4
COc1cc2c(=O)n(CC3CCCO3)c(=O)n(CC(=O)Nc3cccc(Cl)c3)c2cc1OC (centres undefined)	4.18
O=[N+]([O-])c1ccc(/C=N/Nc2cc(Cl)nc(-c3ccccc3)n2)cc1	3.89
Cc1nn(C(C)(C)C)c(C)c1/C=N/OC(=O)Nc1ccc(Cl)c(Cl)c1	7.48
COc1ccc(-c2csc3ncnc(NCCN4CCOCC4)c23)cc1	7.69
COc1ccc2cc(-c3cc(C(=O)OCC(=O)NC4CCS(=O)(=O)C4)c4ccccc4n3)ccc2c1 (centres undefined)	-0.211
CCOc1ccc(-c2cc(C(=O)N/N=C/c3ccc(O)cc3)c3ccccc3n2)cc1	-1.88
